Compounds with a hit are over-represented: about 21% of the library has one in this group of screens.
IL-1B inflam inh – inhibitors of inflammasome signaling (IL-1 beta secretion). THP-1 LPS/ATP IL-1B secretion, AlphaLISA, 16 h; hits give low values. activity change, % at 57.5 µM. actives 4.7% (n = 360,000); in the data active = activity change below about -50%; inconclusive = mostly about -30% to -49%
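Secreted IL-1B measured by AlphaLISA bead assay after 16 h compound exposure of THP-1 cells; compounds (final up to 57.5 uM) added 1 h before LPS (250 ng/mL) and ATP (1.25 mM) stimulation; lower signal means less secretion.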
DT40 TDP1 no CPT – qHTS for Inhibitors of human tyrosyl-DNA phosphodiesterase 1 (TDP1): qHTS in cells in absence of CPT; DT40 Tdp1-/- hTDP1 cells, no CPT, ATP luminescence, 48 h; Potency, µM (series often up to 46.2 µM), most hits filed as inhibitors; actives 15% (n = 420,000); note: nearly all actives have a fitted effect of over 55% in size
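Growth of hTDP1-complemented DT40 Tdp1-knockout cells is measured by ATP luminescence after at least 48 hr compound exposure at 37 °C, with DMSO substituting for the 20 nM CPT used in the parallel screen.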
VP16 counter – inhibits Gal4-VP16 luciferase reporter, ROR gamma counter-screen; Drosophila S2 Gal4-VP16 UAS-luciferase, luminescence, 20 h; Potency, µM (doses to about 53.6 µM), actives largely listed as inhibitors; actives 3.5% (n = 310,000); AID 2546;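 note: Gal4-VP16 expression switched on by copper sulfate through the metallothionein promoter; nearly all actives have a fitted effect of over 50% in size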
TDP1 cell CPT – DT40-hTDP1 cell growth loss with CPT. chicken DT40 Tdp1-/-;hTDP1 cells + 20 nM CPT, ATP luminescence, 48 h. Potency, µM (series often up to 46.2 µM), usual class: inhibitors. actives 12% (n = 420,000). AID 686979; note: nearly all actives have a fitted effect of over 55% in size
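Chicken DT40 Tdp1-/- cells stably complemented with human TDP1 were seeded at 400 cells/well in medium containing 20 nM camptothecin, exposed to pin-transferred compounds, and grown at 37 °C for at least 48 hr. Viability was read as ATP luminescence.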
ELG1 DNA repair – inhibitors of ELG1-dependent DNA repair in HEK293T cells. HEK293T ELG1-luciferase reporter, luminescence, 16 h; DNA damage induced by 5-fluorouridine. Potency, µM (titrated, usually from 46.1 µM), actives largely listed as inhibitors. actives 2.3% (n = 330,000). AID 504467; note: nearly all actives have a fitted effect of over 55% in size
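Luminescence from the luciferase reporter, measured 30 min after ONE-Glo reagent at room temperature, was the read-out. Beforehand, 2,000 cells per well were exposed for 16 hr at 37 °C to 5-fluorouridine together with compound or vehicle.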
RORg inh – ROR gamma (mouse) transcription inhibition | P51450 | Drosophila S2 Gal4-RORgamma UAS-luciferase reporter, 20 h | Potency, µM (top dose mostly 53.6 µM), hits mostly inhibitors | actives 5.4% (n = 310,000) | AID 2551; note: nearly all actives have a fitted effect of over 60% in size
Target sequence (P51450 whole entry, looked up, the tested form may be a part): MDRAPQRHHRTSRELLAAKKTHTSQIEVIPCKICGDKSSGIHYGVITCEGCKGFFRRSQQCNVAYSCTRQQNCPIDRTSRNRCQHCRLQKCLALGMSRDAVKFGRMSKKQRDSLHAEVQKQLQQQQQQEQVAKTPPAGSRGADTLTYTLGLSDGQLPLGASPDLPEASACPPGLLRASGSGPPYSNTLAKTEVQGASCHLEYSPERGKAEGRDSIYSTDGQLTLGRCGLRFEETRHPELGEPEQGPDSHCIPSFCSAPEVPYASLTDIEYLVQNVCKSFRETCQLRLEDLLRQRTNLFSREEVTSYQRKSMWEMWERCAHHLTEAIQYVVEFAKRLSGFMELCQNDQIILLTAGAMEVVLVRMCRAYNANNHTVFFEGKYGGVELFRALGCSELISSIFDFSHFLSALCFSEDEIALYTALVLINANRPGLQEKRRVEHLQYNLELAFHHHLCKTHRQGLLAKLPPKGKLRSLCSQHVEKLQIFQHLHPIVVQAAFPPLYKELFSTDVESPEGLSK
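Drosophila Schneider cells stably carrying a metallothionein-driven Gal4 DBD–ROR gamma fusion and a UAS-Photinus luciferase reporter were exposed to compound for 1 hr, then induced with copper sulfate (700 uM final) for 20 hr at ambient temperature before luminescence reading.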
A number is an active result; . = inactive; ? = inconclusive; / = not tested or not shown; ! = not active in a repeat. Unless noted, calls come from the whole dose curve; as a rule, active = well fitted curve in the direction sought with a large enough effect; inconclusive = small, poorly fitted or top-dose-only effect, or another doubt; inactive = no such curve, though single readings can be large; an effect the other way counts as inactive or inconclusive.

SMILES	IL-1B inflam inh	DT40 TDP1 no CPT	VP16 counter	TDP1 cell CPT	ELG1 DNA repair	RORg inh
Cc1c(Cl)cccc1-n1nc(C)c2c(C)cc(=O)n(CC(=O)N3CCCc4ccccc43)c21	/	4.6µM	/	15µM	/	/
CCCN(CC(=O)Nc1ccc(F)c(F)c1F)CC(=O)Nc1c(Cl)cccc1Cl	.	4.1µM	.	10µM	?	?
COC(=O)c1ccccc1Sc1ncnc2onc(C)c12	-103	?	?	15µM	.	11µM
CO[C@@H]1[C@@H](O[C@@H]2O[C@H](C)[C@@H](O[C@H]3C[C@@](C)(O)[C@@H](OC(=O)CC(C)C)[C@H](C)O3)[C@H](N(C)C)[C@H]2O)[C@@H](CC=O)C[C@@H](C)[C@@H](O)/C=C/C=C/C[C@@H](C)OC(=O)C[C@H]1O	/	6µM	/	6.7µM	/	/
COc1cc(C(=O)N/N=C/C2CC=CCC2)cc(OC)c1OC (stereo unspecified)	.	.	?	.	.	.
COc1cccc(Cn2cnc3c(sc4nc(C)cc(C)c43)c2=O)c1	.	.	.	.	.	.
O=C(CSc1nc2c([nH]c3ccccc32)c(=O)n1-c1ccccc1)N1CCCc2ccccc21	/	.	/	.	/	/
CN1C[C@@H]2[C@@H]3C(=O)N(Cc4ccccc4)C(=O)[C@@H]3[C@](Cc3ccccc3)(C1=O)N2C(=O)c1ccc(C(C)(C)C)cc1	-88.5	16.4µM	/	16.4µM	/	/
CN1C[C@@H]2[C@@H]3C(=O)N(C)C(=O)[C@@H]3[C@](C)(C1=O)N2C(=O)c1ccc(Br)cc1	.	.	/	.	/	/
CN(CC(=O)Nc1ccc(N2CCOCC2)cc1)CC(=O)Nc1ccc(N2CCOCC2)cc1	?	.	.	.	.	.
CC(NC(=O)c1ccc(-c2ccccc2)cc1)C(c1ccccc1)N1CCOCC1 (stereo unspecified)	.	13µM	/	?	.	/
CCCC(c1nnnn1CC1CCCO1)N1CCN(c2nc3ccccc3s2)CC1 (stereo unspecified)	.	?	.	?	23µM	.
Cc1ccc(NC(=O)COC(=O)Cc2ccc(Br)cc2)cc1S(=O)(=O)N1CCOCC1	.	.	/	.	.	/
CCOC(=O)C1CCN(C(=O)c2ccc3c(c2)sc2nc(-c4ccc(OC)cc4)cn23)CC1	/	23µM	/	23µM	/	/
CCN1C(=O)S/C(=C\c2ccc(N3CCOCC3)cc2C)C1=O	-54	16µM	.	15µM	?	.
Cc1ccccc1NC(=O)c1cnc2sc(N3CCCC3)nn2c1=O	/	.	/	.	/	/
COc1ccc(-n2ncc(C(=O)NCCN3CCOCC3)c2C2CCN(C(=O)OC(C)(C)C)CC2)cc1	/	.	/	.	/	/
Cc1[nH]c(=S)[nH]c(=O)c1CCOc1ccccc1	.	?	.	.	.	.
O=S(=O)(c1ccc(Cl)cc1)N1CCN(c2nc(C(F)(F)F)nc3ccccc23)CC1	.	?	/	?	/	/
COc1cc(OC)c(OC)cc1/C=N/NC(=O)c1cnccn1	.	.	.	.	.	.
COc1cccc(CNC(=O)CN(c2ccc(C(C)C)cc2)S(=O)(=O)c2c(C)n[nH]c2C)c1	/	23.1µM	/	16.4µM	/	/
COc1ccc(Nc2nc(N)nc(CSC(=S)N3CCN(c4ccccc4)CC3)n2)cc1	.	18µM	.	?	12µM	.
CCOc1ccc(-n2c(=S)sc3c(=O)n(-c4ccc(F)cc4)c(SCC(=O)O)nc32)cc1	.	.	.	.	.	.
COc1cccc(NC(=O)c2oc3ccccc3c2NC(C)=O)c1	.	.	.	.	?	.
CCCCOc1ccc(C(=O)NCc2nnnn2-c2ccc(C)c(C)c2)cc1	/	?	/	16.4µM	/	/
Cc1ccc2[nH]c(=O)c3cc(C(=O)N(C)c4ccc(Br)cc4)sc3c2c1	/	3.3µM	/	3.7µM	/	/
CCN(CC)CCCCn1c(-c2ccccc2)nc2c(N(CCOC)CCOC)nc(C)nc21	/	/	.	/	/	.
COc1cc2c(cc1NC(=O)COc1ccc(Br)c(C)c1)oc1ccccc12	/	.	/	.	/	/
